# IL-1B inflam inh: qHTS for Inhibitors of Inflammasome Signaling: IL-1-beta AlphaLISA Primary Screen | THP-1 LPS/ATP IL-1B secretion, AlphaLISA, 16 h; hits give low values | activity change, % at 57.5 µM | 4.7% of 360,000 active | AID 743279, 2014; in the data active means activity change below about -50%; inconclusive means mostly about -30% to -49%; further: on the % scale 0 is the no-effect control and ±100 the full control effect
#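 THP-1 cells pretreated 1 hr with compounds (up to 57.5 uM final), then stimulated with LPS (250 ng/mL final) plus ATP (1.25 mM final); secreted IL-1B measured by AlphaLISA after 16 hr, decreased signal indicating inhibition.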
# TDP1 cell CPT: qHTS for Inhibitors of human tyrosyl-DNA phosphodiesterase 1 (TDP1): qHTS in cells in presence of CPT; chicken DT40 Tdp1-/-;hTDP1 cells + 20 nM CPT, ATP luminescence, 48 h; 12% of 420,000 active; Potency, µM (doses to about 46.2 µM), inactives show top-dose activity change, negative = growth inhibition, usual class: inhibitors; AID 686979, 2013; further: potency means the concentration at half of the fitted maximal effect; on the % scale 0 is the no-effect control and ±100 the full control effect; nearly all actives have a fitted effect of over 55% in size
#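 Cell growth measured by CellTiter-Glo luminescence after a minimum 48 h, 37 C compound exposure with 20 nM CPT in Tdp1-knockout DT40 cells stably expressing hTDP1, seeded 400/well; qHTS titration format.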
# S-ASM inh: Inhibitors of Secretory Acid Sphingomyelinase (S-ASM): qHTS; placental ASM, HMU-PC fluorogenic substrate, 60 min; Potency, µM (doses to about 57.5 µM), for the others: at the highest dose activity change, negative = inhibition, most hits filed as inhibitors; 0.006% of 340,000 active; AID 504937, 2011; further: potency means the concentration at half of the fitted maximal effect
# Target sequence (P17405 47-631 limits assumed): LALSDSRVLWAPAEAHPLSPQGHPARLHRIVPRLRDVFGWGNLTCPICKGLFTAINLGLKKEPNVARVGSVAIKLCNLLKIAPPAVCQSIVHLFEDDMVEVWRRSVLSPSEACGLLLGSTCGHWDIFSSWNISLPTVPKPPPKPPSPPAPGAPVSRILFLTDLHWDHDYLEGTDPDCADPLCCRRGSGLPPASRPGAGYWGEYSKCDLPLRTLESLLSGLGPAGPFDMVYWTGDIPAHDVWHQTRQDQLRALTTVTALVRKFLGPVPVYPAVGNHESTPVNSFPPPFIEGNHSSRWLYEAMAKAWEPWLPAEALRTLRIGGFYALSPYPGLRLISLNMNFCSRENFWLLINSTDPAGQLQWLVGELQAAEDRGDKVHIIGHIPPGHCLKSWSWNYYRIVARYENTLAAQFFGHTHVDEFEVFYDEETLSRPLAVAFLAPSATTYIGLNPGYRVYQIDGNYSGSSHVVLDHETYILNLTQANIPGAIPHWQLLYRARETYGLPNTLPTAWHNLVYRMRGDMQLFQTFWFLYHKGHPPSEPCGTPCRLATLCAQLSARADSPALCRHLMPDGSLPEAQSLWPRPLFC
#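 qHTS format. ASM enzyme prepared from human placenta hydrolyses the fluorogenic substrate HMU-PC0 (9 uM final) over 60 min at 37 °C after a 10 min compound preincubation.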
# HepG2 viability: qHTS for Inhibitors of TGF-b: Cytotox Counterscreen. HepG2 CAGA-GFP viability, ATP luminescence, 18 h. Potency, µM (highest dose often 46.1 µM), for inactives: at the top dose activity change, negative = cytotoxicity, usual class: cytotoxic. 0.76% of 410,000 active. AID 588856, 2011; further: potency means the concentration at half of the fitted maximal effect
#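 CellTiter-Glo luminescence gave cytotoxicity after 18 hours at 37 degrees C. The cells were HepG2 CAGA-GFP in 1% FBS DMEM, stimulated with 500 pg/mL TGF-beta after compound addition. %Activity was normalised to no-cell wells (complete cell-killing) and DMSO (no toxicity), and curves were fitted and classified.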
# TDP1 cell noCPT: qHTS for Inhibitors of human tyrosyl-DNA phosphodiesterase 1 (TDP1): qHTS in cells in absence of CPT; AID 686978, 2013; DT40 Tdp1-/- hTDP1 cells, no CPT, ATP luminescence, 48 h; 15% of 420,000 active; Potency, µM (series often up to 46.2 µM), for inactives: at the top dose activity change, negative = growth inhibition, actives largely listed as inhibitors; further: potency means the concentration at half of the fitted maximal effect; on the % scale 0 is the no-effect control and ±100 the full control effect; nearly all actives have a fitted effect of over 55% in size
#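 Growth kinetics read by CellTiter-Glo luminescence after ≥48 hr at 37 °C. Cells: DT40 Tdp1-/- stably carrying human TDP1, 400 per well, compound exposure in the absence of CPT (DMSO vehicle).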
# TGFb SMAD3 inh: qHTS for Inhibitors of TGF-b; HepG2 CAGA-GFP TGF-b/SMAD3 reporter, GFP fluorescence, 18 h; TGF-beta stimulated, 500 pg/mL final; Potency, µM (highest dose often 46.1 µM), for inactives: top-dose activity, negative = inhibition, hits mostly inhibitors; 1.2% of 410,000 active; further: potency means the concentration at half of the fitted maximal effect; on the % scale 0 is the no-effect control and ±100 the full control effect; nearly all actives have a fitted effect of over 65% in size
#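 Using HEPG2 CAGA-GFP reporter cells at 1000 cells/well, we pinned test compounds, stimulated with recombinant TGF-beta (500 pg/mL final) and measured total well GFP after 18 h.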
# Active calls of the source: *; i = inactive; u = inconclusive; x = not tested or not shown; [ ] = another dose, or the depositor's remark. A selection: hits, their analogues and other compounds. The true share with any hit is near 19%. Unless noted, the call rests on the fitted dose curve; in most records, active means well fitted curve in the direction sought with a large enough effect; inconclusive means small, poorly fitted or top-dose-only effect, or another doubt; inactive means no such curve, though single readings can be large; an effect the other way counts as inactive or inconclusive.
SMILES,IL-1B inflam inh,TDP1 cell CPT,S-ASM inh,HepG2 viability,TDP1 cell noCPT,TGFb SMAD3 inh
CO[C@@]1(NC(=O)C(C(=O)O)c2ccc(O)cc2)C(=O)N2C(C(=O)O)=C(CSc3nnnn3C)CO[C@@H]21 (stereo partly drawn),x,-1%[21.1 µM],x,x,-14%[21.1 µM],x
CN(C)c1ccc(/C=C/C=C2/SC(=S)N(c3ccccc3)C2=O)cc1,u,18µM*,-10%,-16%,8.2µM*,-2%
Cc1ccc(NC(=O)CCCC(=O)OC(C)C(=O)c2ccccc2)cc1 (stereo not drawn),25,-1%,2%,-28%,-7%,-1%
Cc1ccc2nc(NS(=O)(=O)c3cn(C)nc3C)sc2c1,3,-3%,0%,2%,17%,5%
Cc1ccc(/C=N/NC(=O)c2cc(C3CC3)nc3ccccc23)o1,59,4.1µM*,4%,9%,3.7µM*,u
COc1ccccc1/C=C/C(=O)NC(=S)N1CCN(C)CC1,14,-6%,-3%,5%,-2%,-16%
COc1ccccc1OCC(=O)Nc1ccc(NC(=O)COc2ccccc2OC)cc1,23,-29%,3%,-16%,-8%,15%
CCOC(=O)C1=CCN(S(=O)(=O)c2cccc(Cl)c2)C1c1ccc(C)cc1 (stereo not drawn),25,-13%,x,-19%,u,u
CCCCn1c(N)c(N(CC(C)C)C(=O)c2cc(S(=O)(=O)N3CCOCC3)ccc2Cl)c(=O)[nH]c1=O,4,-7%,8%,7%,-14%,0%
CCOC(=O)c1cccc(NC(=O)CSc2nc3cc4ccccc4cc3[nH]2)c1,x,u,x,-50%,23µM*,u
CCC(C)NC(=O)CN1C(=O)c2cccnc2Sc2ccccc21 (stereo not drawn),x,u,x,1%,6%,3%
COc1ccc(C2c3c(n(C)c4ccccc34)C(=O)N2CC(=O)Nc2ccc(C)cc2Cl)cc1 (stereo not drawn),x,u,x,-17%,u,u
CCCCC[C@@H](C)N1C[C@@H](COCc2ccccc2)Oc2cc(N3CCC[C@H]3COC)ccc2S1(=O)=O,39,u,x,x,18µM*,x
Cc1c(C(=O)N2CCCCC2C)sc2nc3n(c(=O)c12)CCC3 (stereo not drawn),11,-10%,3%,-20%,0%,13%
CCN(C(=O)CC(C)C)c1nnc(Cn2nnc3ccccc32)s1,0,u,-9%,-1%,21µM*,-6%
CCOC(=O)C(=CNc1cc(Cl)c(-c2ccco2)c(Cl)c1)C(=O)OCC,-7,18µM*,3%,-21%,12µM*,-24%
COc1ccc(-c2noc(CCC(=O)NC3CCCCCC3)n2)cc1,21,u,-1%,-10%,1%,-13%
CCC(C)Sc1ccc([C@@H]2[C@H]3C(=O)N(C)C(=O)[C@H]3[C@]3(C(=O)OC)CCCN23)cc1 (stereo partly drawn),28,u,-4%,-5%,15µM*,1%
CC(C)C[C@H]1COc2cccc(N3CCN(Cc4ccccc4F)CC3)c2S(=O)(=O)N1,-11,u,x,x,18µM*,x
COc1ccc(NC(=O)c2oc3ccccc3c2NC(=O)Cc2cccs2)c(OC)c1,x,u,x,-21%,u,0%
c1ccc(CN2CCN(C(c3ccccc3)c3ccccc3)CC2)cc1,5,u,-2%,-32%,u,-21%
CC1CCCCC1n1c(=S)[nH]c2ccccc2c1=O (stereo not drawn),22,23µM*,-5%,-66%,u,u
CC(C)=CCN1CCN(Cc2cn(C(C)C)c3ccccc23)CC1CCO (stereo not drawn),-4,18µM*,-1%,-15%,23µM*,5%
COC(=O)C1=CN(c2cccc(C(F)(F)F)c2)C=C(C(=O)OC)C1c1ccc(O)c(OC)c1,-51*,u,-1%,-7%,u,u
COc1ccc(N2C(=O)CS(=O)(=O)C23C(=O)N(Cc2ccccc2F)c2ccccc23)cc1Cl (stereo not drawn),x,u,x,-8%,u,13%
SMILES,IL-1B inflam inh,TDP1 cell CPT,S-ASM inh,HepG2 viability,TDP1 cell noCPT,TGFb SMAD3 inh
CCOC(=O)c1ccc(N=Cc2nc3ccccc3n2C)cc1,-14,u,1%,11%,18µM*,1%
CCOC(=O)N1CCN(S(=O)(=O)c2ccc(C)c([N+](=O)[O-])c2)CC1,13,4%,-2%,6%,-16%,-17%
C[C@H](CO)N1C[C@H](C)[C@H](CN(C)Cc2ccncc2)Oc2cc(-c3ccccc3F)ccc2S1(=O)=O,-29,15µM*,x,-40%,23µM*,-4%
O=C(COC(=O)c1ccc(O)cc1)Nc1ccccc1,30,-28%,0%,7%,-19%,13%
O=C(NC1CCCCCC1)C1CCN(S(=O)(=O)c2cccc3cccnc23)CC1,-5,-3%,-7%,1%,-10%,-6%
CCC1CCCCN1C(=O)CSc1nnc(-c2c[nH]c3ccccc23)o1 (stereo not drawn),-21,21µM*,-8%,-27%,u,4%
O=C(NCCOCCO)C(=O)Nc1c2c(nn1-c1ccc(F)cc1)CSC2,x,7%,x,-5%,1%,-17%
CCOC(=O)c1c(-c2ccc(F)cc2)csc1/N=C/N(C)C,-87*,-13%,5%,-25%,-9%,15%
CC(=O)c1ccc(NC(=O)c2cnn(-c3cccc(F)c3)c2-n2cccc2)cc1,x,u,x,-4%,23µM*,0%
Cc1ccccc1OCCNc1cc(N2CCCCC2)ccc1[N+](=O)[O-],-17,21µM*,-20%,-7%,u,-12%
CCOC(=O)c1sc(=S)n(C)c1NC(=O)c1ccc(OC)cc1,-3,2.3µM*,3%,21%,21µM*,-3%
COc1ccc(-c2csc(C(O)c3ccc(F)cc3)n2)cc1 (stereo not drawn),19,u,x,-11%,u,-4%

# Screens as filed in PubChem.
